High-throughput results from PubChem.
Most compounds without a hit are left out; they make up all but 2.3% or so of the library.
Mcl1-Bid inh: Mcl-1/Bid interaction inhibition. Q07820. hit rate 0.97% among 220,000. TR-FRET Mcl-1/Bid-Dy647 peptide binding, 1536-well. inhibition, % at 21.7 µM;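 active = compounds that cut the binding signal by more than half at the single screening dose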;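 also: His-tagged Mcl-1 with europium anti-His antibody binding Bid BH3 peptide; 0% = Mcl-1 plus peptide wells and 100% = peptide-only wells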
Target sequence (Q07820 whole entry, looked up): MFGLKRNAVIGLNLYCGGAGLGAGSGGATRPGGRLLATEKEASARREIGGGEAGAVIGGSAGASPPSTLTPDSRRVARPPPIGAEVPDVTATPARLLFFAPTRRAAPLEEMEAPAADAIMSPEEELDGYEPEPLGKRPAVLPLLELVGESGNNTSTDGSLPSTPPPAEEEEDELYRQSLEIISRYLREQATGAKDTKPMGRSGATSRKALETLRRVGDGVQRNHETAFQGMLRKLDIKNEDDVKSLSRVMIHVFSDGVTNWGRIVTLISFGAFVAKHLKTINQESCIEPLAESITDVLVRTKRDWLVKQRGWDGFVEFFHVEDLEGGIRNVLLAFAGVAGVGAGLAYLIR
Mcl1-Noxa inh: Mcl-1/Noxa interaction inhibition; Q07820; TR-FRET Mcl-1/Noxa peptide binding, 2 h; inhibition, % at 21.7 µM; hit rate 1.5% among 220,000;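 active = compounds that cut the protein-peptide binding signal by more than 50% relative to plate controls in a single-dose test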;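 also: His-tagged Mcl-1 with rhodamine Noxa BH3 peptide and terbium anti-His antibody; 0% = Mcl-1 plus Noxa peptide wells and 100% = peptide-only wells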
Mcl-1 Bim block: human Bim-Mcl-1 interaction inhibition; hit rate 0.1% among 190,000; inhibition, % at 10 µM; Bead-based flow cytometry, Bim peptide-Mcl-1 binding; in the data active = inhibition above about 40%;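 also: 0% = no compound tracer wells and 100% = peptide blocker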
GLD-1 TGE inh: GLD-1-TGE RNA interaction inhibition (C. elegans). Q17339. purified GLD-1 + fluorescein TGE RNA, fluorescence polarization. inhibition, % at 5.96 µM. hit rate 0.44% among 320,000;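 active = percent inhibition above a per-plate cutoff, the plate mean of test compounds plus 3 SD, cut at about 30% in these data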;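 also: 0% = DMSO wells with GLD-1 and probe and 100% = wells lacking GLD-1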
Bcl-xL primary: blocks human Bcl-xL binding to Bim BH3 peptide | Q07817 | GST-Bcl-xL / FITC-Bim BH3 peptide fluorescence polarization | inhibition, % at 10.9 µM | hit rate 0.7% among 320,000 | AID 2129;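 active = inhibition above the mean of all tested compounds plus 3 SD, cutoff set per campaign, cut at about 30% in these data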;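 also: 0% = DMSO wells and 100% = unlabeled Bim-BH3 peptide competitor; inhibitors lower millipolarization by displacing the labeled peptide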
Target sequence (Q07817 whole entry, looked up): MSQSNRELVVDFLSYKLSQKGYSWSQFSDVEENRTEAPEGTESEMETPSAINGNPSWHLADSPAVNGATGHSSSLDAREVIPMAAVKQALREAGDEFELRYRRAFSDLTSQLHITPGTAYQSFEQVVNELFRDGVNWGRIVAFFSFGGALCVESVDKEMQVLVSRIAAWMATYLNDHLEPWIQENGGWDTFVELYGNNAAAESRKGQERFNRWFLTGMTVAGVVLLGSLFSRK
MCL1-BIM inh: MCL1-BIM-BH3 interaction inhibition (human). Q07820. GST-MCL1 / FITC-Bim-BH3 fluorescence polarization. inhibition, % at 10.9 µM. hit rate 0.68% among 320,000. AID 2057;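 active = inhibition above the mean inhibition of all tested compounds plus 3 SD, set per campaign, cut at about 40% in these data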;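 also: 0% = DMSO wells and 100% = unlabeled Bim-BH3 peptide control; higher means more loss of mP so more displacement of Bim peptide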
An asterisk follows results filed as active; · = not tested or not shown.

SMILES	Mcl1-Bid inh	Mcl1-Noxa inh	Mcl-1 Bim block	GLD-1 TGE inh	Bcl-xL primary	MCL1-BIM inh
Fc1cccc(Nc2nc3ccccc3n3nnnc23)c1	-16	21	0	-7	-1	1
CCN(CC)Cc1cc(O)c(CN(CC)CC)cc1O	-100	98*	0	·	·	·
COc1cc(/C=N/Nc2nc3ccccc3[nH]2)ccc1O	-15	34	1	2	5	2
O=C(Cc1ccccc1F)NCC1(N2CCOCC2)CCCCC1	-11	60*	·	-8	4	4
FC(F)(F)c1ccncc1-c1nnnn1-c1ccc(Cl)cc1	69*	-9	·	-1	4	8
Cn1c(=O)c2cn3ncccc3c2n(C)c1=O	-20	-9	-1	·	·	·
COc1ccc(CCNC(=O)COc2ncnc3cc([N+](=O)[O-])ccc23)cc1	1	32	1	2	10	4
COc1cc(/C=C2\SC(=Nc3ccccc3)N(CCc3c[nH]c4ccccc34)C2=O)ccc1OC(C)C(=O)O (stereo unspecified)	-6	51*	0	5	8	10
Cc1cc(C)c(C)c(OCCCn2ccnc2)c1	24	21	-1	7	6	11
COc1ccc(CNC(=O)COC(=O)c2ccc(Br)cc2)cc1	-23	-1	1	0	33*	2
O=C(CSc1nnc(-c2cccnc2)n1-c1ccccc1)Nc1ccccn1	-11	9	-2	4	3	8
CN(CCc1ccccn1)C(=O)CCC1CCCN(C(=O)c2ccccn2)C1 (stereo unspecified)	-29	14	-1	4	5	7
Cc1ccc(Nc2nc(=O)c3cccnc3s2)cc1	-18	-9	·	-8	3	-2
Nc1nc(Nc2cccc(F)c2)nc(N2CCOCC2)c1[N+](=O)[O-]	77*	10	·	1	-2	2
C=CCN1C(=O)c2cccc3c(N4CCCCC4)ccc(c23)C1=O	-15	-5	0	151*	1	-12
COc1ccc(S(=O)(=O)N2CCC(C(=O)NCC3CCCO3)CC2)cc1 (stereo unspecified)	-6	8	-1	3	2	9
O=c1c2ccccc2sn1-c1cc(S(=O)(=O)N2CCOCC2)ccc1N1CCCC1	-108	64*	-16	4	15	11
CCCNC(=O)C1CCN(c2cc(-c3ccccc3)nc3ncnn23)CC1	-4	69*	0	-4	2	4
O=C(CSc1nccn1-c1ccc(F)cc1)NCc1ccc(F)cc1	-6	-11	-1	-6	3	-5
C[C@@H]1Cc2c(O)c(O)cc(O)c2C(=O)O1	-99	15	·	11	7	6
Cc1cc(O)c(-c2cc(C(=O)Nc3sc4c(c3C(=O)NCc3ccco3)CCC4)[nH]n2)cc1C	-47	71*	·	-3	-1	1
O=C1/C(=C\c2ccccn2)SC(=S)N1c1ccc(S(=O)(=O)Nc2nccs2)cc1	-77	82*	·	-2	8	11
COc1ccc2[nH]c3c(=O)n(Cc4ccc(C(=O)N5CCC(C(N)=O)CC5)cc4)c(=S)[nH]c3c2c1	-156	61*	0	-3	1	-2
COc1ccc(N2C(=O)CC3(CCCC3)CC2=O)cc1	-11	7	-1	-2	3	2
COc1cc(C(NC=O)C(=O)Nc2c(C)cccc2C)ccc1O (stereo unspecified)	-8	9	·	3	5	-3
SMILES	Mcl1-Bid inh	Mcl1-Noxa inh	Mcl-1 Bim block	GLD-1 TGE inh	Bcl-xL primary	MCL1-BIM inh
Cc1ccc(C2C(C(=O)c3ccco3)=C(O)C(=O)N2c2ncccn2)cc1 (stereo unspecified)	-12	15	·	2	7	5
COc1ccc(C2=NN(C(=O)/C=C/c3ccccc3)C(c3ccccc3)C2)c(OC(C)=O)c1 (stereo unspecified)	6	-30	-10	4	-2	-1
CCOc1ccc(C2C3=C(Nc4nc(N)[nH]c(=O)c42)c2ccccc2C3=O)cc1 (stereo unspecified)	52*	76*	-7	9	12	-1
CCN1CCCC1CNC(=O)Cn1cc2c(n1)CCC(C)C2 (stereo unspecified)	-29	7	0	7	9	8
COc1ccc2[nH]c(=O)c(CN(CC3CCCO3)C(=S)Nc3cccc(C)c3)cc2c1 (stereo unspecified)	-36	16	-4	5	2	4
O=C(Nc1ccc(-c2nnn(CC(=O)N3CCN(C(=O)c4ccco4)CC3)n2)cc1)c1ccccc1F	-14	9	-3	4	1	4
CCCCCSc1nc(C)c(CC(=O)O)c(=O)[nH]1	7	-11	-2	-8	5	-1
c1ccc2c(SCc3cn4ccccc4n3)nncc2c1	9	0	-2	3	54*	1
CN(C)c1ncc(/C=C2/C(=O)NC(=S)N(C3CCCCC3)C2=O)cn1	9	61*	0	·	·	·
C=CCn1c(SCc2ccccc2C#N)nnc1-c1cc(Br)ccc1O	-13	6	-1	3	5	2
CC(C)OCCCNC(=O)C(NC(=O)c1ccc(Cl)cc1)C(C)C (stereo unspecified)	-18	1	8	-4	2	7
COc1ccc2nc(C)cc(SCC(=O)N/N=C/c3ccc(O)c(O)c3)c2c1	-32	54*	16	-4	-5	27
Cc1ccc(-c2cc(C(=O)NCCCn3ccnc3)c3cc(Br)ccc3n2)o1	34	76*	0	12	17	34
CC(C)(C)n1nc2c(c1NC(=O)COc1ccccc1F)CS(=O)(=O)C2	-10	18	-1	-6	4	6
COC(=O)c1ccccc1NC(=O)CN1CCCCC1	-10	1	-4	2	2	6
CCc1cc2cc(C)cc(C)c2[nH]c1=S	26	60*	0	-1	4	2
CN(C)c1cc(NC(=O)CNC(C)(C)CC(C)(C)C)c2ccccc2n1	-2	4	-3	-2	1	1
COc1ccc(CCNC(=O)CNC(=O)Cn2ccc3ccccc3c2=O)cc1OC	-6	1	·	6	1	4
Cc1cc(/C=c2\sc3nc4ccccc4n3c2=O)c(C)n1-c1ccc(C(=O)O)cc1	-12	65*	0	·	·	·
Cc1cc(N=Nc2ccc(C)c(N=Nc3cc(C)c(N)cc3N)c2)c(N)cc1N	-135	60*	·	3	19	21
Nc1nc2nc(SCC(=O)N3CCCc4ccccc43)[nH]c2c(=O)[nH]1	-10	59*	0	1	4	2
CN(CCO)c1nc(N)c(C#N)c(CC#N)c1C#N	-16	22	·	3	10	3
C=CC(c1ccccc1)C(C(=O)c1ccccc1)N(C)C (stereo unspecified)	82*	-9	-1	·	·	·
CN(C)C(=O)CS(=O)(=O)c1ccc(Cl)cc1	66*	44	·	4	2	-4
COc1ccccc1OCCSc1nc2ccccc2n1CCO	-19	-4	2	-4	6	1
